In the library only some 7.2% were active in any assay of this set; here they are far more common.
SNCA expr inh = SNCA gene expression inhibition; Potency, µM (series often up to 57.2 µM), most hits filed as inhibitors; 0.17% of 140,000 active; HEK-293 SNCA-luciferase knock-in, luminescence, 24 h; also: nearly all actives have a fitted effect of over 45% in size
HEK293 tox = kills HEK 293 cells | HEK 293 viability, ATP luminescence (CellTiter-Glo), 48-72 h | AID 1345083 | 6.6% of 94,000 active | Potency, µM (series often up to 115 µM), actives largely listed as inhibitors; also: nearly all actives have a fitted effect of over 60% in size
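Luminescence from cellular ATP, measured with CellTiter-Glo, indicates HEK 293 viability. Cells plated at 250 cells/well are treated with compound for 48 or 72 hr at 37 degree Celsius before reagent addition.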
3T3 cytotox = NIH 3T3 cell cytotoxicity | NIH 3T3 viability, CellTiter-Glo ATP luminescence, 48-72 h | Potency, µM (titrated, usually from 96.7 µM), usual class: inhibitors | 4.3% of 94,000 active; also: nearly all actives have a fitted effect of over 55% in size
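NIH 3T3 cells at 400 cells/well received 23 nL of compound by pintool and were incubated 48 or 72 h at 37 °C. Viability was read as ATP-coupled CellTiter-Glo luminescence.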
NPR1 antag = blocks ANP-stimulated signaling of human Npr1 receptor | HEK293 hNpr1 GloSensor cGMP, ANP-stimulated luminescence | Potency, µM (doses to about 46.3 µM), most hits filed as inhibitors | 1.6% of 76,000 active | AID 1347048; calls by dose curve; also: nearly all actives have a fitted effect of over 60% in size
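Compound pre-incubated 30 min at room temperature on GloSensor-loaded HEK293 cells stably carrying hNpr1 and the pGS-40F cGMP biosensor. Stimulation uses hNppA at 0.1 nM final; luminescence is taken at baseline and 20 min post-agonist.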
SNCA viab count = cell viability loss counter-screen; HEK-293-SNCA-luc viability, GF-AFC fluorescence, 24 h; Potency, µM (doses to about 57.1 µM), most hits filed as cytotoxic; 0.12% of 150,000 active; AID 1671193; also: nearly all actives have a fitted effect of over 30% in size
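Cytotoxicity counterscreen: after 24 h compound treatment of genome-edited SNCA-luciferase HEK-293 cells, live-cell protease substrate GF-AFC read by fluorescence after 30 min; activity scaled between DMSO (0%) and medium-only (-100%), curves Hill-fitted.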
FLuc inh = Photinus pyralis luciferase inhibition; P08659; AID 1347043; Potency, µM (top dose mostly 115 µM), hits mostly inhibitors; 2.5% of 76,000 active; purified P. pyralis luciferase, luminescence, biochemical; also: nearly all actives have a fitted effect of over 65% in size
Target sequence (P08659 whole entry, looked up): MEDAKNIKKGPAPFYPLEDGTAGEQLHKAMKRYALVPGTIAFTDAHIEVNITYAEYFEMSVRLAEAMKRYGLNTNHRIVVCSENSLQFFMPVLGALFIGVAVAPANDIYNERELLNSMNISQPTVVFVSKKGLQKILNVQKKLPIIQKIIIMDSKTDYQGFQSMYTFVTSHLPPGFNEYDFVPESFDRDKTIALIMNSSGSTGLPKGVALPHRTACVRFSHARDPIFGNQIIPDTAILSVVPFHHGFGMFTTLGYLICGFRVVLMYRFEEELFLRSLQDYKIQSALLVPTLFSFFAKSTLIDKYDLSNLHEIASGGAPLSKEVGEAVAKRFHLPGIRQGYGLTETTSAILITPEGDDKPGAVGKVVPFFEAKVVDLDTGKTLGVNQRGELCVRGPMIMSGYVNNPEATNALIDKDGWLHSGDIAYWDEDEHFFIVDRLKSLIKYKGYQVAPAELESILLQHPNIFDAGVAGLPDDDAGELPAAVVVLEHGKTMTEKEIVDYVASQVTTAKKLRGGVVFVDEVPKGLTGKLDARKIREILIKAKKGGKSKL
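Cell-free enzyme assay, 10nM P. pyralis luciferase, luciferin and ATP each at 10uM. Inhibition profiled over a 6-point titration, read as luminescence.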
Of the large screens only hits and unclear results are named; the others gave an inactive call. Unless noted, calls follow the shape of the dose curve; as a rule, active = well fitted curve in the direction sought with a large enough effect; inconclusive = small, poorly fitted or top-dose-only effect, or another doubt; inactive = no such curve, though single readings can be large; an effect the other way counts as inactive or inconclusive.

CN(Cc1ccc(-c2ccccc2)cc1)S(C)(=O)=O	HEK293 tox inconclusive, 3T3 cytotox inconclusive, FLuc inh 14µM
Cc1nn(-c2ccc(C(F)(F)F)cc2)c(C)c1[C@@H]1C=C[C@@H](NC(=O)CSCC(=O)O)C1	HEK293 tox inconclusive
CN1CC(=O)N(C2CCC2)Cc2c1ncnc2N1CCC(c2ccccc2)CC1	HEK293 tox 45µM, 3T3 cytotox inconclusive
O=C(Nc1ccc(OC(F)(F)F)cc1)N1CCOC[C@H](Oc2ccccc2)C1	SNCA expr inh inconclusive, HEK293 tox 56µM, 3T3 cytotox 32µM, NPR1 antag inconclusive
Cc1ccccc1N1CCCN(Cc2cccc(CCN)c2)CC1	HEK293 tox 28µM, 3T3 cytotox inconclusive, SNCA viab count inconclusive
CNC(=O)[C@@H](C1CC1)N1CCC[C@H]1C(=O)NCc1ccccn1	none
CC(C)CS(=O)(=O)c1oc(-c2ccc(F)cc2)nc1S(=O)(=O)c1ccccc1	SNCA expr inh inconclusive, SNCA viab count 4.5µM (no result: HEK293 tox, 3T3 cytotox, NPR1 antag, FLuc inh)
O=C1NCCCC[C@@H]1NCc1ccccc1OCCCCN1CCOCC1	none
CCN1CCC2(CCC1=O)CN(Cc1ccc(C)c3ccccc13)CCN2C (stereo unspecified)	SNCA expr inh inconclusive, HEK293 tox 79µM
O=C(c1ccc(F)cc1)N1CCCC(c2nn(-c3ccccn3)c(=O)[nH]2)C1 (stereo unspecified)	none (no result: NPR1 antag, FLuc inh)
O=C(NC1CCCCCC1)c1nc2sccn2c1-c1ccc(C(F)(F)F)cc1	SNCA expr inh inconclusive, HEK293 tox 39.8µM, 3T3 cytotox 25.1µM (no result: NPR1 antag, FLuc inh)
CCc1ccccc1S(=O)(=O)N1CCC(n2cnnc2CC)CC1	none
CN1CCCN(C[C@@H]2CN(Cc3cccc(CCN)c3)C[C@@H]2CO)CC1	none
CN1CCN(Cc2ccc(CC3CCN(C(=O)c4ccc5cc[nH]c5c4)CC3)cc2)CC1	HEK293 tox inconclusive, 3T3 cytotox 32µM (no result: NPR1 antag, FLuc inh)
CCOC(=O)[C@@H]1[C@H]2c3ccccc3N(CCOC)C(=O)[C@H]2N(C(=O)c2ccccc2)[C@@H]1c1ccccc1	HEK293 tox 35µM, 3T3 cytotox inconclusive (no result: SNCA expr inh, NPR1 antag, SNCA viab count, FLuc inh)
CC1Oc2ccc(NC(=O)C3CC3)cc2CN(Cc2cc(F)cc(F)c2)C1=O (stereo unspecified)	HEK293 tox inconclusive
CCN(CC)C(=O)CC[C@@H]1CNC(=O)[C@@H]2C[C@H](NCc3ccc(F)cc3)CN12	none
CCN(Cc1ccccc1F)C(=O)c1cc(COc2ccccc2)[nH]n1	HEK293 tox inconclusive, 3T3 cytotox inconclusive
Cc1ccc(C2=NC3(CCN(C(=O)c4ccc5cc[nH]c5c4)CC3)ON2)cc1	HEK293 tox inconclusive, 3T3 cytotox inconclusive, NPR1 antag inconclusive, FLuc inh inconclusive
COc1cccc(Cn2c(=O)cnc3cnc(N4CCN(C)CC4)nc32)c1	none (no result: HEK293 tox, 3T3 cytotox, NPR1 antag, FLuc inh)
COc1ccccc1-c1cccc(C(=O)N2CCC[C@H]2C(=O)NCc2cccs2)c1	HEK293 tox 79µM (no result: NPR1 antag, FLuc inh)
CC1Oc2ccc(NC(=O)c3ccc(Cl)cc3)cc2CN(Cc2cc(F)cc(F)c2)C1=O (stereo unspecified)	HEK293 tox 20µM, 3T3 cytotox inconclusive
CCOC(=O)c1ccc(NC(=O)N2Cc3[nH]cnc3C[C@H]2c2nc(-c3ccc4c(c3)OCO4)no2)cc1	SNCA expr inh inconclusive, HEK293 tox inconclusive, 3T3 cytotox 28µM, SNCA viab count inconclusive, FLuc inh 40µM
c1cnn(-c2ccc(-c3n[nH]c(C4CCOCC4)n3)cc2)c1	FLuc inh inconclusive
COc1ccc(C(=O)NC2CCN(C(=O)c3ccc(-c4cccc(OC)c4)cc3)CC2)cc1	HEK293 tox inconclusive (no result: NPR1 antag, FLuc inh)
CN(C)C(=O)c1cc(-c2ccc(Cl)cc2Cl)c2cnn(C)c2n1	none (no result: NPR1 antag, FLuc inh)
Fc1ccc(-c2ccc3ncc(Nc4ccc5c(c4)OCO5)n3n2)cc1	HEK293 tox 79µM, 3T3 cytotox inconclusive
NC(=O)CO[C@@H]1CO[C@H]2[C@@H]1OC[C@@H]2NC(=O)Nc1cccc2ccccc12	none
O=C(O)COc1ccc(-c2nccc3c2C(=O)N(Cc2ccccc2)CC(COc2ccc(Cl)cc2)O3)cc1 (stereo unspecified)	3T3 cytotox inconclusive, FLuc inh 50.1µM
Cc1nn(-c2ccc(F)cc2)c(Oc2cccc(F)c2)c1CCC(=O)N(C)C(C)C	SNCA expr inh inconclusive, HEK293 tox 50µM, 3T3 cytotox inconclusive
O=[S+]([O-])(c1cccc(C(F)(F)F)c1)N1CCC2(CCN(Cc3cccs3)c3ccccc3O2)CC1	HEK293 tox inconclusive, 3T3 cytotox inconclusive
COc1ccc(F)cc1-c1cccc(C(=O)NCC(=O)NCCc2cccc(F)c2)c1	HEK293 tox 39.8µM, 3T3 cytotox inconclusive (no result: SNCA expr inh, NPR1 antag, SNCA viab count, FLuc inh)
O=C(NCc1ccc(Cl)cc1)c1ccc2nnc(-c3cc(C(F)(F)F)cc(C(F)(F)F)c3)n2c1	HEK293 tox 14µM, 3T3 cytotox inconclusive, SNCA viab count inconclusive (no result: NPR1 antag, FLuc inh)
COc1ccc(OC)c(CN2CCCn3nc(C)c(-c4ccnn4C(C)C)c32)c1	HEK293 tox inconclusive
Cc1ncccc1Oc1ncnc(N2CCC3(CC(=O)NC3=O)C2)c1C (stereo unspecified)	3T3 cytotox inconclusive
CN1CCC(Cn2ccc3c(N4CCOCC4)nc(-c4cccc(N[S+](C)(=O)[O-])c4)cc32)CC1	HEK293 tox inconclusive, 3T3 cytotox inconclusive
O=C1COc2ccc(-c3ccccc3)nc2CN1Cc1ccc(F)cc1	HEK293 tox inconclusive, 3T3 cytotox inconclusive
COCCNC(=O)[C@@H]1Cc2cn(Cc3cccnc3)c3cccc(c23)[C@H](CC(C)C)N1	SNCA expr inh inconclusive, HEK293 tox 45µM, 3T3 cytotox inconclusive
COCC1CN(Cc2cccc(C(F)(F)F)c2)CC12CCNCC2 (stereo unspecified)	HEK293 tox 89µM, 3T3 cytotox inconclusive
CCNC(=O)N(C1CC1)C1CCOC2(CCN(C(=O)CCc3ccccc3)CC2)C1 (stereo unspecified)	none
O=C(Cc1cccc(Cl)c1)N1CCCC(c2nn(-c3ccccc3)c(=O)[nH]2)C1 (stereo unspecified)	HEK293 tox 45µM, 3T3 cytotox inconclusive
CCn1nc(C)c(CNC(=O)C(c2ccc(F)cc2)N(C)C)c1C (stereo unspecified)	none
COc1ccc(-c2cc(N3CCC(NC(=O)c4cccc(F)c4)C3)n[nH]2)cc1 (stereo unspecified)	HEK293 tox inconclusive, 3T3 cytotox inconclusive
COc1cccc(CN2Cc3nc(-c4ccccc4)ccc3OCC2=O)c1	HEK293 tox 79µM, 3T3 cytotox inconclusive
